According to PubChem BioAssay AID1259422 (The Scripps Research Institute Molecular Screening Center, 2018):
Values joined by “and” are separate entries in the source; they are usually repeats but may differ in a detail not shown here. Equal values may be shown once. The whole screen tested about 640,000 compounds, of which about 9,300 (1.5%) were called active. This is one part of a sample in which actives are shown more often than they occur. Unmarked numbers belong to inactive results. No stated cut-off is given here; in the data, active means inhibition above about 32%; inactive means the rest.

assay: TEAD-YAP interaction inhibition, primary screen, TEAD-YAP interaction inhibitor project, luminescence, HEK-TIYL cells (AID 1259422); settings: TEAD-Gal4/YAP UAS-luciferase luminescence, at 9.12 µM, hits give high values;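 further: 0% = median of test compound wells and 100% = reference inhibitor wells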

| Structure (SMILES) | inhibition |
| --- | --- |
| COCCN(C(=O)CN1C(=O)c2ccccc2C1=O)C1(C(=O)Nc2ccccc2)CCCC1 | 4.63% |
| O=C(COc1ccc(CO)cc1)Nc1ccc(Cl)c(Cl)c1 | -15.9% |
| CCOc1ccc(C2C(C(=O)NC)=C(C)Nc3nc4ccccc4n32)cc1OC (configuration not stated) | -6.37% |
| O=C(NC(Cc1c[nH]c2ccccc12)c1nnc2n1CCC2)c1ccccc1Cl (configuration not stated) | 4.18% |
| CC(=O)Nc1ccc2nc3c(cc2c1)[nH]c1ccccc13 | 32.4% (active) |
| CCc1nc2sc3c(N4CCCC4)ncnc3c2c2c1COC(C)(C)C2 | -9.9% |
| O=C(Nc1ccc(Br)cn1)c1ccccc1Cl | -0.48% |
| NC(=O)CN(c1cc(C(F)(F)F)ccc1Cl)S(=O)(=O)c1ccccc1 | -1.66% |
| C[C@H]1O[C@@H](O[C@H]2[C@@H](O)C[C@H](O[C@H]3[C@@H](O)C[C@H](O[C@H]4CC[C@]5(C)C6C[C@@H](O)[C@]7(C)[C@@H](C8=CC(=O)OC8)CC[C@]7(O)C6CC[C@@H]5C4)O[C@@H]3C)O[C@@H]2C)C[C@H](O)[C@@H]1O (some centres not stated) | 99.7% (active) and 101% (active) |
| O=C(CC1(O)C(=O)Nc2c(C(F)(F)F)cccc21)c1ccc(Cl)s1 (configuration not stated) | -1.56% |
| Cc1ccc(C)c(OCC(=O)NC(C)(C)C)c1 | 1.69% |
| Oc1c(C(c2cccnc2)N2CCOCC2)ccc2cccnc12 (configuration not stated) | 29% |
| Fc1cc(-c2nc(Nc3ccc(CN4CCOCC4)cc3)ncc2F)cc(N2CCOCC2)c1 | 74.6% (active) |
| O=C1c2ccccc2S(=O)(=O)N1c1ccc(Cl)cc1Cl | 6.48% |
| O=C(c1cc2ccccc2oc1=O)N(Cc1ccccc1)c1cccc([N+](=O)[O-])c1 | 0.25% |
| Cc1ccc(NC(=O)Cc2cccc3ccccc23)c([N+](=O)[O-])c1 | -15.6% |
| CCOc1ccccc1OCC(=O)NN | 58.7% (active) |
| c1ccc2oc(=Nc3cccc4ccccc34)c(-c3nc4ccccc4[nH]3)cc2c1 | 41.4% (active) |
| CCOC(=O)c1nnn(CC(=O)Nc2cccc(C)c2)c1C(=O)OCC | -6.24% |
| COc1ccc(Cl)cc1Nc1c(-c2ccc3c(c2)OCC(=O)N3)c(=O)c1=O | 2.85% |
| COC(=O)C1C(=O)NC(SCC(=O)Nc2ccc(OC)cc2)=C(C#N)C1c1ccc(C)cc1 (configuration not stated) | -9.22% |
| CCN1C(=O)/C(=c2\sc3nc(-c4ccccc4)nn3c2=O)c2ccccc21 | -17.8% |
| CCn1nc(C)c(CN2CCOc3ccc(C(O)c4cccnc4)cc3C2)c1C (configuration not stated) | 36.6% (active) |
| OCc1cccc(-c2cnn3c(NCc4cccs4)ccnc23)c1 | 102% (active) |
| OCCNC1CCCc2c1[nH]c1ccc(-c3ccccc3)cc21 (configuration not stated) | -12.6% |
| COC(=O)CCC(=O)N1CCC(Oc2ccc(C(=O)NCCc3ccccc3)cc2)CC1 | 5.68% |
| CCS(=O)(=O)N1CCN(C(=O)c2ccccc2Cl)CC1 | -4.13% |
